Among the data in ChEMBL document CHEMBL3988442, “University of Dundee, Small-Polar-MMV Screening Library” (2021) are Percent Effect values, retold here.

Common to all, as to set-up: scale not given: direction of the effect not stated beside the values
In test [1] the target is Protein translocase subunit SecA (Escherichia coli (strain K12)) (UniProt P10408). The test is described as follows: Assay to Identify E. coli SecA ATPase Inhibitors. It is filed as functional. The settings on record: 30 µM.
Test [2] has as its target T1, Ubiquitin-activating enzyme e1, putative (Leishmania donovani (strain BPK282A1)) (UniProt E9BSI1).
T1 sequence (whole entry): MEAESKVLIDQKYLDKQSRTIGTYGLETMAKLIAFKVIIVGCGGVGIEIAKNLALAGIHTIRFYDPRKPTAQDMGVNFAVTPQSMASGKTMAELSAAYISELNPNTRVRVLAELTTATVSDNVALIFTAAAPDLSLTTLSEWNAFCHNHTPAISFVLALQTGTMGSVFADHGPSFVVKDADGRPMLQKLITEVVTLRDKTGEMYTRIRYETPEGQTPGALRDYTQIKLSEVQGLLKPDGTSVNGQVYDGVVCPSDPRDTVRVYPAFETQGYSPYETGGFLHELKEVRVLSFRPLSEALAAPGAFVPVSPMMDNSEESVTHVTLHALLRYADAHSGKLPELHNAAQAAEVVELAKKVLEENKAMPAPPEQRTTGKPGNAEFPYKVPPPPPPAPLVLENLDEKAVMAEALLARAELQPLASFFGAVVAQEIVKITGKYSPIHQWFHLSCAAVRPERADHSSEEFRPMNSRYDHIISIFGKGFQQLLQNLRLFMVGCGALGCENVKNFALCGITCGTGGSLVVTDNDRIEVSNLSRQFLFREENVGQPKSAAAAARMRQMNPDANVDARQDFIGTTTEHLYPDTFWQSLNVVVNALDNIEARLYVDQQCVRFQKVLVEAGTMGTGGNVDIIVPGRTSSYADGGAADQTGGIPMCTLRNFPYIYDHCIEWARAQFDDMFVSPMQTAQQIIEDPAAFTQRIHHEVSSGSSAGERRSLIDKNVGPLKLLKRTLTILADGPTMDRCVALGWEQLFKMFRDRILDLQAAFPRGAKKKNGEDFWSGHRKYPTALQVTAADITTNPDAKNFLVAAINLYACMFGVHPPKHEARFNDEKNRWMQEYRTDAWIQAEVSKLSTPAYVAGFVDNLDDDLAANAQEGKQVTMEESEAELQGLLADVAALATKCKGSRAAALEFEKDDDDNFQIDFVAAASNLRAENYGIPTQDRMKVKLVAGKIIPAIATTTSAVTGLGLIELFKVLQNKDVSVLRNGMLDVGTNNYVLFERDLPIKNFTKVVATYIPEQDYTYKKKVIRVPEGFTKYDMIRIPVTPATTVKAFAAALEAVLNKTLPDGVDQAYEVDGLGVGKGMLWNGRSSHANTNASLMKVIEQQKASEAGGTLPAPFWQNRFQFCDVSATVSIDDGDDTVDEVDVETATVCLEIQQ
The test is described as follows: Leishmania donovani Ubiquitin Activating Enzyme (LdE1). The conditions noted are these: 30 µM. It is filed as functional.

The target of test [3] is AMP-activated protein kinase, AMPK (Homo sapiens) (UniProt P54646+O43741+P54619+Q9UGJ0+Q9Y478+Q13131+Q9UGI9). The test is described as follows: AMP-dependent Kinase enzyme assay. An in vitro enzyme assay that detects ADP turnover that is directly proportional to AMPK activity. This uses naive AMPK that is activated during the assay with MK-8722. It is filed as functional. The conditions noted are these: 30 µM.

For test [4], the target named is Sialic acid-binding Ig-like lectin 9 (Homo sapiens) (UniProt Q9Y336). The test is described as follows: Hs-Siglec9 ALPHAscreen SOP 20170721. The conditions noted are these: 10 µM. For orientation: Bead proximity is the source of the signal in Alpha formats.
Test [5] deals with Trypanosoma cruzi. The test is described as follows: Trypanosoma cruzi phosphomannomutase and mannose-1-phosphate guanylyltransferase assay. The conditions noted are these: 10 µM. It is filed as functional.
For test [6], the target named is T2, Arginase-2, mitochondrial (Homo sapiens) (UniProt P78540).
T2 sequence (whole entry): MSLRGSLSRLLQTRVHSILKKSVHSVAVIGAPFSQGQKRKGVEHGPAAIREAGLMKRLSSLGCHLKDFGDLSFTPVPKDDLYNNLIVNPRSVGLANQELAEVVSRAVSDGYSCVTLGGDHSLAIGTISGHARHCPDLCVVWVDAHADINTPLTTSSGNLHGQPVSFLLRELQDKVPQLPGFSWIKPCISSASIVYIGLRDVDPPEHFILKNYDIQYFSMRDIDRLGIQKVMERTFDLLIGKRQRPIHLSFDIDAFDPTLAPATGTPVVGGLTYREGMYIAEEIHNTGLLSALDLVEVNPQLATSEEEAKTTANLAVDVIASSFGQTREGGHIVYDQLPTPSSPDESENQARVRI
Kind of test: in vitro enzyme assay to detect the production of urea directly proportional to the activity of Arginase II. Note: in the data most compounds retested in dose-response had high values. It is filed as functional. The settings on record: 33.3 µM.

For test [7], the target named is T3, Proteasome subunit beta (Trypanosoma cruzi) (UniProt O96673).
T3 sequence (whole entry): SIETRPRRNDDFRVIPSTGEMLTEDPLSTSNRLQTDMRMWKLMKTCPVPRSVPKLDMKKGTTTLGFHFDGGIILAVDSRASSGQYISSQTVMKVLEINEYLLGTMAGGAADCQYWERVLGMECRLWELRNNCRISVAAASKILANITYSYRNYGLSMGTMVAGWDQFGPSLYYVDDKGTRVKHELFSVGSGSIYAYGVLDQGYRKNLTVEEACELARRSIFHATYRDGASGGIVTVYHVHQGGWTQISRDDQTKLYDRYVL
Kind of test: Trypanosoma cruzi proteasome chymotrypsin-like activity (TcProtChymo) assay. Note: in the data most compounds retested in dose-response had high values. It is filed as functional. The settings on record: 9.37 µM.

The species entered for test [8] is Homo sapiens. Kind of test: To identify inhibition of the IFN signalling (Jak-Stat) pathway via expression of an eGFP reporter gene under the control of an IFN-stimulated response element (ISRE) containing MxA promoter. It is filed as functional. The settings on record: 30 µM. In general terms: A reporter such as luciferase makes a cellular process visible.
The target in test [9] is T4, Tyrosyl-tRNA synthetase, putative (Trypanosoma cruzi (strain CL Brener)) (UniProt Q4DSP6).
T4 sequence (whole entry): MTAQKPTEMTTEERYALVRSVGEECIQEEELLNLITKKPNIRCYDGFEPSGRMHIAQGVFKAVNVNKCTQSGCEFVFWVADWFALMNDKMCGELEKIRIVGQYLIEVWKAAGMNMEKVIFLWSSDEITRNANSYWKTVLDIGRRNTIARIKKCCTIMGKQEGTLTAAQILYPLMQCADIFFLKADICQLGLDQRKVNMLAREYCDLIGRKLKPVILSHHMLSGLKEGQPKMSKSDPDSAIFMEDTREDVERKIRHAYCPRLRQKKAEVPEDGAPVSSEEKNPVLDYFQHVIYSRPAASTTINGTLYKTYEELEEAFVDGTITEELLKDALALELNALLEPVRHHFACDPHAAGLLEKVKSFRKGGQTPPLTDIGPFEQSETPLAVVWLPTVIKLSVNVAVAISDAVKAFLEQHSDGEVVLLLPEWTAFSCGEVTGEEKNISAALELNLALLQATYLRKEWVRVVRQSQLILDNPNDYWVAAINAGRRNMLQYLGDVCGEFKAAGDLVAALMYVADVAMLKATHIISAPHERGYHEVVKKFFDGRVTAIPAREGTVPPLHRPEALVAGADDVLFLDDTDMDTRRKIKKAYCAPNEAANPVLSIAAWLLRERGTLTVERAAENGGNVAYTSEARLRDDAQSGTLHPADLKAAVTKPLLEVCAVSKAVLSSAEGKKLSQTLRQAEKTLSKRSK
Kind of test: Trypanosoma cruzi tyrosyl tRNA synthetase (TcYRS) _High Tyrosine SOP. Note: in the data most compounds retested in dose-response had high values. It is filed as functional. The settings on record: 30 µM.

Test [10] addresses T4, Tyrosyl-tRNA synthetase, putative (Trypanosoma cruzi (strain CL Brener)). The test is described as follows: Trypanosoma cruzi tyrosyl tRNA synthetase (TcYRS) SOP. It is filed as functional. The conditions noted are these: 30 µM.
In test [11] the target is Chromo domain-containing protein 1 (Saccharomyces cerevisiae (strain ATCC 204508 / S288c) (Baker's yeast)) (UniProt P32657). Kind of test: ScCHD-1 Enzyme Inhibition Assay. Note: in the data most compounds retested in dose-response had high values. It is filed as functional. The settings on record: 30 µM.

For some assays here: Results with a measured potency or affinity are listed apart.

Chain of Chromo domain-containing protein 1 (Saccharomyces cerevisiae (strain ATCC 204508 / S288c) (Baker's yeast)) (P32657 whole entry, the tested form may be a part): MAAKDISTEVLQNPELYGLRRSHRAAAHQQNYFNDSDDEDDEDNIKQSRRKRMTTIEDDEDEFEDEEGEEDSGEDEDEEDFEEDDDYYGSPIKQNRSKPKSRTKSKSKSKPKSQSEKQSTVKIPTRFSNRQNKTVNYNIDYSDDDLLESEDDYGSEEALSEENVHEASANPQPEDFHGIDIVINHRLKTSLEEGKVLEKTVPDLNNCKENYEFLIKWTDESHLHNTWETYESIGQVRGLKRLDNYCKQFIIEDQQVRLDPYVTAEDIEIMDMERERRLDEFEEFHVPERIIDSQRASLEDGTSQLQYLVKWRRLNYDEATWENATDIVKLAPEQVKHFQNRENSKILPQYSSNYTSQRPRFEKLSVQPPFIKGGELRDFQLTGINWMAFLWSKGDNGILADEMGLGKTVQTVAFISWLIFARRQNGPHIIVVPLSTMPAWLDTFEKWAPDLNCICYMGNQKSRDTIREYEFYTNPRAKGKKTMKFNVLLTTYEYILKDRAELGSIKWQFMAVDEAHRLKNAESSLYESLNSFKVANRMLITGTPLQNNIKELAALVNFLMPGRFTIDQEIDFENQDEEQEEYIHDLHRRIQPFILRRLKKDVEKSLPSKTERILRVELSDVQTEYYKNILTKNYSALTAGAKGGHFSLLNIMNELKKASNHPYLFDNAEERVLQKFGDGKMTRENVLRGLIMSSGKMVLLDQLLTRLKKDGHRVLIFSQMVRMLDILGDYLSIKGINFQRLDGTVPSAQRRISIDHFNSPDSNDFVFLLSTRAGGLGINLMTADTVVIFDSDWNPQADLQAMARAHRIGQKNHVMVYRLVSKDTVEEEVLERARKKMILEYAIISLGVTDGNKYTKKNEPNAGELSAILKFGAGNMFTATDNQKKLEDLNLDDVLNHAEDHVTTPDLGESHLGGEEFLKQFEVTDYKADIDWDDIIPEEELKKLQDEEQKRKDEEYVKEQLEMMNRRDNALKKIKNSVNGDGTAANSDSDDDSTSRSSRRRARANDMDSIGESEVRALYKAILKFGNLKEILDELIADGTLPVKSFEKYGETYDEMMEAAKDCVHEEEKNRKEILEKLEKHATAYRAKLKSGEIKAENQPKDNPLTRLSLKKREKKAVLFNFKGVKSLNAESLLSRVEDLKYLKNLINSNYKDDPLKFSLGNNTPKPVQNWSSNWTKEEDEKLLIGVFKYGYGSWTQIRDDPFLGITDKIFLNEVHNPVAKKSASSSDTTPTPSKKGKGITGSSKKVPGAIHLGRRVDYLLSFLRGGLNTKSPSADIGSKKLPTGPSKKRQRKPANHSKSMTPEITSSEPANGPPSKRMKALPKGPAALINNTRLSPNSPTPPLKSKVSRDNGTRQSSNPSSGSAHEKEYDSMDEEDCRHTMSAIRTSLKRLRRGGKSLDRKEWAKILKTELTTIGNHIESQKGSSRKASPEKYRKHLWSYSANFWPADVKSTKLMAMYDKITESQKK
Chain of Sialic acid-binding Ig-like lectin 9 (Homo sapiens) (Q9Y336 whole entry): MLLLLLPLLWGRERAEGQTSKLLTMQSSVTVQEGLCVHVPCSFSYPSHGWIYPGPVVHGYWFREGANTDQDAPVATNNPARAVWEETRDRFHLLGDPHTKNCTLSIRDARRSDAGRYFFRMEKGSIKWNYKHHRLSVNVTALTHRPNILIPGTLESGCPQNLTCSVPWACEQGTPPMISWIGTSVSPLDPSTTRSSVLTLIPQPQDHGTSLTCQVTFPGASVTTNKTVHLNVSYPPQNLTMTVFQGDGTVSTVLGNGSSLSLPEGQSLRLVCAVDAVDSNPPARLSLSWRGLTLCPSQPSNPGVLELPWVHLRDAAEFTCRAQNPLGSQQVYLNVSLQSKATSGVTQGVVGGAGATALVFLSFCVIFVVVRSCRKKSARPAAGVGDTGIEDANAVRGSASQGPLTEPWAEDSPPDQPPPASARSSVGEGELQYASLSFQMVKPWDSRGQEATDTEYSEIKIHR
Chain of Protein translocase subunit SecA (Escherichia coli (strain K12)) (P10408 whole entry): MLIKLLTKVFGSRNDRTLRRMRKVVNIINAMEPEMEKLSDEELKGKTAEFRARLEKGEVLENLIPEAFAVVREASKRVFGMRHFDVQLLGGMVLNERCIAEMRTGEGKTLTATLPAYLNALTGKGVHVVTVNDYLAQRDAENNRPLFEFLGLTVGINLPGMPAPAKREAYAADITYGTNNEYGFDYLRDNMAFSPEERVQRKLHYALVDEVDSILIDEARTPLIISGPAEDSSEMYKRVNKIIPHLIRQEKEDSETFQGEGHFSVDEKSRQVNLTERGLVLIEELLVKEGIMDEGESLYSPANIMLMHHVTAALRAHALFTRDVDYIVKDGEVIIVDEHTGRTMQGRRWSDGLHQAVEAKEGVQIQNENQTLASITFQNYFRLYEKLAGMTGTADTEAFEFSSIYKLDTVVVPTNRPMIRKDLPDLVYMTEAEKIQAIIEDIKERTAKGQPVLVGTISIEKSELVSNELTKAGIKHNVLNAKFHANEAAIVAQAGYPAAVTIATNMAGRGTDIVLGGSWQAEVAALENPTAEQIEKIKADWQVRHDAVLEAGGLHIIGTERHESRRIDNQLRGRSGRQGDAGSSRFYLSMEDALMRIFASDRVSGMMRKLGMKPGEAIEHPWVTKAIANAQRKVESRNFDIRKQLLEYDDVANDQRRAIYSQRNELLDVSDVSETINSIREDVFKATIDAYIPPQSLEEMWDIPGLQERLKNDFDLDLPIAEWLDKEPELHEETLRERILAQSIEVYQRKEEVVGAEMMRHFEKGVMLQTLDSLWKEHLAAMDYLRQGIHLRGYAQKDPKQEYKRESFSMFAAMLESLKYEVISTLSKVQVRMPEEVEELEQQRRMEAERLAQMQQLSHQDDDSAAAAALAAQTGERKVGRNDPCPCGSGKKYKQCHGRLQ

Regarding `CCN(CC)C(=O)CCNc1cncc(-n2nc(C)cc2C)n1`, the Percent Effect was -5.54% in test [1]; 5.41% in [2]; 3.1% in [3]; -3.77% in test [4]; -7.92% in test [5]; 4.71% in [6]. Besides, the Percent Effect in test [7] was 13.1%; in [8], 6.24%; in test [9], 2.15%; in test [10], 3.7%; in test [11] it was -6.4%.
Turning to `Cc1cc2c(=O)n3c(nc2s1)CCN(C(=O)c1ccncc1)CC3`, the Percent Effect in test [1] is 0.412%; in [2] it was 1.35%; in [3], 20.6%; in test [4], 7.55%; in test [5], -4.74%; in test [6] it was 3.02%. The Percent Effect in test [7] was 9.98%; in [8] it was 0.756%; in test [9] it was 2.15%; in test [10], 6.49%; in [11], -4.17%.
Consider `Cc1nn(C)c(C)c1C1CCCN1C(=O)c1cc[nH]n1` (stereo not given), for which the Percent Effect is -3.64% in test [1]; 3.8% in [2]; 5.29% in [3]; 4% in [4]; -4.41% in test [5]; -1.07% in [6]. For the same compound, the Percent Effect is 5.49% in test [7]; 10.6% in test [8]; -1.04% in test [9]; 7.59% in test [10]; 7.31% in test [11].
As to `O=C(CCC1CCCO1)NS(=O)(=O)c1ccc(Cl)cc1` (stereo not given), the Percent Effect is -3.22% in [1]; 18.9% in test [2]; -10.2% in test [3]; 0.394% in test [4]; -4.81% in [5]; -2% in test [6]. Besides, the Percent Effect in [7] is 17.5%; in test [8], 16.7%; in [9], 8.37%; in test [10] it was 18.5%; in [11] it was -1.63%.
With `Nc1cc(N2CCCC2c2cnccn2)ncn1` (stereo not given), the Percent Effect was -0.532% in [1]; 9.46% in test [2]; -1.66% in test [3]; -2.65% in test [4]; 2.96% in test [5]; -5.34% in [6]. Besides, the Percent Effect in [7] is 14.8%; in test [8] it was 2.07%; in test [9], 8.6%; in [10], 14.3%; in test [11] it was -13.1%.
Take `CC(C)(C(=O)NCC(N)=O)c1ccccc1F`: the Percent Effect was -2.75% in test [1]; -1.39% in [2]; -0.917% in [3]; -6.27% in [4]; -3.98% in [5]; -17.7% in test [6]. The Percent Effect is 6.67% in test [7]; -3.33% in [8]; 2.1% in [9]; 0% in test [10]; -1.29% in test [11].
Regarding `Cn1ccnc1CN1CCC2(CC(=O)N(c3cccc(F)c3)C2)C1` (stereo not given), the Percent Effect was 1.4% in [1]; 10.4% in test [2]; 15% in test [3]; -4.43% in [4]; -7.2% in test [5]; 7.1% in [6]. Further, the Percent Effect in [7] was 14.8%; in test [8] it was 6.27%; in test [9], 7.41%; in test [10], 14.1%; in test [11], -7.71%.
As to `Cc1nc(CN2CCOC(CNc3cccnn3)C2)cs1` (stereo not given), the Percent Effect was 0.542% in test [1]; -8.11% in test [2]; -13.4% in test [3]; 10.4% in test [4]; 3.87% in [5]; -2.81% in test [6]. The Percent Effect in test [7] was 20.2%; in [8], 3.75%; in test [9], 14.3%; in test [10] it was 6.17%; in test [11], -6.92%.
In the case of `Cc1nnc(CN2CCC(N(C)Cc3nnc(C4CC4)n3C)C2)o1` (stereo not given), the Percent Effect is -3.08% in [1]; 16.2% in [2]; -9.74% in test [3]; -7.84% in [4]; -6.32% in [5]; -1.2% in test [6]. Further, the Percent Effect is 5.04% in test [7]; 20.7% in [8]; 4.43% in test [9]; 11.1% in test [10]; -4.72% in test [11].
For the compound `CCCn1[nH]cc/c1=N\C(=O)CN1CCc2c(nc(C(C)C)n2C)C1`, the Percent Effect in [1] was -0.801%; in [2] it was 20.8%; in test [3], -5.35%; in test [4] it was -15.6%; in [5], -2.06%; in test [6] it was -4.84%. The Percent Effect in test [7] is 11.6%; in [8], 18.7%; in [9], 8.57%; in [10], 23.5%; in test [11] it was -19.2%.
